Rows were chosen to be rich in hits. Some 4.8% of all compounds tested hit in one or more screens of this group.
APP transl inh – inhibitors of APP translation via 5'UTR reporter, primary screen, APP 5'UTR luciferase, SH-SY5Y cells; SH-SY5Y APP 5'UTR-luciferase reporter, luminescence; inhibition, % at 2 µM; actives 0.82% (n = 190,000); AID 1285, 2008;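 active means inhibition above a set limit, derived from the sample mean plus 3 SD, cut at about 45% in these data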
Hsp70 activator – Hsp70 transcriptional activators, primary screen, cell-based, HeLa, Hsp70 promoter luciferase, luminescence, 10 µM | HeLa Hsp70 promoter luciferase reporter; scaled: vehicle 0, proteasome-inhibitor control 100% | activation, % at 10 µM | actives 0.04% (n = 200,000);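 active means activation above the mean across all tested compounds plus 3 SD, cutoff set per campaign, cut at about 5.5% in these data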;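 further: 100% = MG132 at 30 µM as the positive control and 0% = DMSO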
STAT1 act – STAT1 signaling activators, primary screen, cell-based, HTS, luciferase reporter; NIH 3T3 STAT1-luciferase reporter, IFN-gamma, luminescence; 100% = IFN-gamma alone, no compound; activation (% of control), % at 5.5 µM; actives 2.6% (n = 200,000);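 active means activation above the screen-wide mean activation plus 3 SD, cut at about 130% in these data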;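 further: raw ratio to IFN-gamma control signal so 100% means no change and 0% no light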
APP 5'UTR act – activators of APP 5'UTR luciferase reporter, primary screen, SH-SY5Y cells; SH-SY5Y APP 5'UTR luciferase reporter, luminescence; zero percent = DMSO vehicle wells; activation, % at 2 µM; actives 1% (n = 190,000);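 active means activation above a set limit, based on mean plus 3 SD of controls, cut at about 140% in these data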
NF-kB neuron act – activators of NF-kB expression in neurons, primary screen, cell-based, HTS; human neuronal cells, NF-kB reporter expression; active compounds read high; fold change at 12.5 µM; actives 1.6% (n = 190,000); AID 1239, 2008; in the data active means fold change above about 3.3
Wee1 stabilizer – Wee1 degradation inhibitors, primary screen, cell-based, HeLa, Wee1K328M-luciferase, luminescence. Wee1-like protein kinase (Homo sapiens), P30291. HeLa Luc-Wee1K328M stability; 100% = proteasome inhibitor MG132 effect. reporter increase, % at 5 µM. actives 1.2% (n = 220,000). AID 1321, 2008;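 active means activation above the mean of all tested compounds plus 3 SD, set per screening run, cut at about 8.8% in these data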;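 further: cells exposed to compound for 20 h before luminescence read; 0% = DMSO alone and 100% = MG132 at 30 µM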
Target sequence (P30291 whole entry K328M): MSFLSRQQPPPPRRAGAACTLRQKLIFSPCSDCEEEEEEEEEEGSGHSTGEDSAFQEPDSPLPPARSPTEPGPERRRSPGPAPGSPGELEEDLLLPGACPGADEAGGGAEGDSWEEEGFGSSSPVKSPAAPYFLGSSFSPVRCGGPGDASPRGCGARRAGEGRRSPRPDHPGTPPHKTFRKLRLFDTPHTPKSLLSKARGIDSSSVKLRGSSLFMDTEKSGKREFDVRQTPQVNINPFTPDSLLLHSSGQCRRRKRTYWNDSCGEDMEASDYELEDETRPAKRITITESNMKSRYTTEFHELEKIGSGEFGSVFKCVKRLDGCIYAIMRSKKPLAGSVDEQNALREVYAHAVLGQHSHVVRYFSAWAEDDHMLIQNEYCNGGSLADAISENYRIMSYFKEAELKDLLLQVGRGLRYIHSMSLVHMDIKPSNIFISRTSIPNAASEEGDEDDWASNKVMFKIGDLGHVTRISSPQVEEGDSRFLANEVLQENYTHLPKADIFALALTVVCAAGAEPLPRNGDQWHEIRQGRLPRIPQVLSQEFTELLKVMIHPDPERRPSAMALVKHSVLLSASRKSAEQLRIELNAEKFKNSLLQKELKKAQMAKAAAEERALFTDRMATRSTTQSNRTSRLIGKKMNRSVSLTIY
* = called active by the depositor; / = no result shown.

SMILES	APP transl inh	Hsp70 activator	STAT1 act	APP 5'UTR act	NF-kB neuron act	Wee1 stabilizer
CC(=O)Nc1cccc(/C(C)=N/NC(=O)c2ccc(O)cc2)c1	-3.6	0.0	94.8	3.6	1.06	10.1*
COc1ccc(CNC(=O)C2CCC(=O)N2C(C)C)c(OC)c1 (configuration not stated)	/	/	/	/	/	-1.9
Cc1ccc2nc(-c3ccccc3)c(CN3CCSCC3)n2c1	0.7	-0.1	93.6	-0.7	1.13	-3.6
Oc1ccc(CN2CCN(c3ccccc3)CC2)c2cccnc12	-7.2	0.1	92.9	7.2	0.85	1.4
CCN1CCc2nc(NC(=O)c3ccccc3)sc2C1	-116.1	0.0	147.2*	116.1	0.4	0.1
CCS(=O)(=O)c1ccc(N=Nc2ccc(O)c3ncccc23)c(OC)c1	62.8*	-0.5	103.7	-62.8	0.8	-2.0
CCOc1ccc(NS(=O)(=O)c2cc(NC(=O)c3ccc(C)cc3)ccc2Cl)cc1	87.0*	-0.2	107.9	-87.0	1.02	0.5
CC1CCCCN1C(=O)C1CC(c2ccc(F)cc2)=NO1 (configuration not stated)	-43.4	0.9	136.2*	43.4	1.72	0.2
Cc1ccc2sc(NC(=O)CSc3nc(C)cc(C)c3C#N)nc2c1	-94.0	0.0	92.5	94.0	6.54*	0.1
c1ccc(NC2=Nc3ccccc3CS2)cc1	-112.6	-0.3	137.7*	112.6	3.64*	4.0
O=C(c1ccc2ncsc2c1)N1CCN(c2ccccc2Cl)CC1	-9.4	-0.2	101.5	9.4	1.48	-1.7
O=C(c1ccc(Cl)cc1)C1CCCN(Cc2ccc(Oc3ncccn3)cc2)C1 (configuration not stated)	-1.2	-0.1	88.4	1.2	0.86	1.9
Cn1c(=O)c2c(nc(N3CCN(c4ccccn4)CC3)n2Cc2ccccc2Cl)n(C)c1=O	-20.6	0.0	103.4	20.6	0.54	-0.5
CCCOc1cccc(-c2cc(C(=O)NNC(=S)NCC)c3ccccc3n2)c1	53.1*	-0.2	98.7	-53.1	1.39	6.2
O=C(O)/C=C/C(=O)Nc1ccc(-n2nccc2C(F)(F)F)cc1	/	/	/	/	/	-0.1
COc1cc(NC(=O)c2ccccc2Cl)ccc1NC(=O)c1ccco1	-93.3	0.7	146.3*	93.3	3.11	0.8
Clc1ccc(C2=NN=C3COc4ccccc4N3C2)cc1	-18.8	-0.2	99.8	18.8	1.44	-0.5
O=C(NCCC1=CCCCC1)NC1CCCCC1	-81.6	0.4	143.9*	81.6	4.46*	4.2
Cc1ccc(Nc2nc(COC(=O)COc3ccc(C=O)cc3)cs2)cc1	-32.0	-0.2	131.2*	32.0	2.15	0.9
COc1cc(CCC(=O)Nc2cc(Cl)ccc2N2CCN(C)CC2)cc(OC)c1OC	5.2	-0.2	90.9	-5.2	0.89	9.2*
CCOc1ccc(CN(C)C(=O)c2cccnc2OCC)cc1OC	-3.3	-0.2	98.6	3.4	0.95	0.4
COc1ccc2c(=O)c(-c3ccc(OC)c(OC)c3)coc2c1	-34.3	0.4	120.6	34.3	1.87	7.6
CCCc1nc2ccc(NC(=O)NCCC(=O)OCC)cc2c(=O)n1Cc1cccc(Cl)c1	/	0.2	98.1	/	1.03	16.7*
COc1ccc(Oc2nccc(-c3ccc(F)cc3)c2C#N)cc1	-3.3	-0.2	119.1	3.3	1.15	11.9*
CCc1ccc2nc(NC(=O)CCCc3cccs3)sc2c1	/	-0.2	118.1	/	1.88	2.6
O=C(N/N=C/C(Br)=C/c1ccccc1)c1cccs1	-146.7	0.8	148.5*	146.7*	7.5*	6.3
Cn1cccc1C(=O)C(=O)Nc1ccccc1	-144.8	0.3	120.6	144.8*	5.91*	-1.6
CN(C)CCCN1C(=O)c2cccc3c([N+](=O)[O-])ccc(c23)C1=O	79.7*	0.8	142.6*	-79.7	4.27*	2.5
O=C(O)CCCNC(=O)Nc1ccccc1	-2.6	-0.3	97.7	2.6	13.2*	3.1
CCN(CCCNC(=O)COc1cc(=O)n(CC)c2ccccc12)c1ccccc1	1.3	-0.3	85.8	-1.3	1.18	0.1
